Measurements taken from the supplement of paper PMC10849652.
Targets with a hit are over-represented here; the source holds about 8,800 in all. About 0.5% of all pairs of compound and target were hits. Unmarked numbers belong to inactive results.

Tests used:
Assay in all cases: log2 fold change, soluble protein after heating vs DMSO (PISA); higher = thermal stabilisation; K562 lysate, 10 uM; active = over 0.2 and 3.5 SD of the protein, either way, in both replicates (recomputed)
vorinostat = compound: O=C(CCCCCCC(=O)Nc1ccccc1)NO [vorinostat]
Outline: (§1)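 To prepare the extract, K562 pellets were dounce-homogenised in PBS pH 7.4 with 1 mM MgCl2, giving crude material at 1 mg/mL protein. This was treated with 10 μM compound for 30 min, then heated in aliquots for 3 min over 48°C-58°C before pooling and addition of NP-40 to 0.5% at 4°C. Centrifugation at 21,000xg for 90 min left soluble protein in the supernatant, which TMTpro 16plex LC-MS/MS quantified with equalised channel sums. Results are log-two fold changes in thermal stability compared with solvent controls, from duplicates.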

silmitasertib = compound: O=C(O)c1ccc2c(c1)nc(Nc1cccc(Cl)c1)c1ccncc12 [silmitasertib]
Outline: as §1

[1] = compound: O=C1NC(=O)C(c2cnc3ccccn23)=C1c1cn2c3c(cc(F)cc13)CN(C(=O)N1CCCCC1)CC2
Outline: as §1

entospletinib = compound: c1cn2cc(-c3ccc4cn[nH]c4c3)nc(Nc3ccc(N4CCOCC4)cc3)c2n1 [entospletinib]
Outline: as §1

[2] = compound: NCC(=O)Nc1ccc(-n2nc(C(F)(F)F)cc2-c2ccc3c(ccc4ccccc43)c2)cc1
Outline: as §1

Sequence of UniProt Q9BW66 (Q9BW66 whole entry, looked up): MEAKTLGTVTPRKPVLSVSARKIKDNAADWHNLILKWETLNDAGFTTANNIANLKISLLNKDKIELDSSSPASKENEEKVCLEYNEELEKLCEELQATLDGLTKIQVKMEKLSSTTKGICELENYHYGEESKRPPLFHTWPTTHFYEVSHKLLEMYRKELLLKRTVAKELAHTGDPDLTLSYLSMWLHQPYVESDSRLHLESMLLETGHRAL
Sequence of UniProt P12111 (P12111 whole entry, looked up): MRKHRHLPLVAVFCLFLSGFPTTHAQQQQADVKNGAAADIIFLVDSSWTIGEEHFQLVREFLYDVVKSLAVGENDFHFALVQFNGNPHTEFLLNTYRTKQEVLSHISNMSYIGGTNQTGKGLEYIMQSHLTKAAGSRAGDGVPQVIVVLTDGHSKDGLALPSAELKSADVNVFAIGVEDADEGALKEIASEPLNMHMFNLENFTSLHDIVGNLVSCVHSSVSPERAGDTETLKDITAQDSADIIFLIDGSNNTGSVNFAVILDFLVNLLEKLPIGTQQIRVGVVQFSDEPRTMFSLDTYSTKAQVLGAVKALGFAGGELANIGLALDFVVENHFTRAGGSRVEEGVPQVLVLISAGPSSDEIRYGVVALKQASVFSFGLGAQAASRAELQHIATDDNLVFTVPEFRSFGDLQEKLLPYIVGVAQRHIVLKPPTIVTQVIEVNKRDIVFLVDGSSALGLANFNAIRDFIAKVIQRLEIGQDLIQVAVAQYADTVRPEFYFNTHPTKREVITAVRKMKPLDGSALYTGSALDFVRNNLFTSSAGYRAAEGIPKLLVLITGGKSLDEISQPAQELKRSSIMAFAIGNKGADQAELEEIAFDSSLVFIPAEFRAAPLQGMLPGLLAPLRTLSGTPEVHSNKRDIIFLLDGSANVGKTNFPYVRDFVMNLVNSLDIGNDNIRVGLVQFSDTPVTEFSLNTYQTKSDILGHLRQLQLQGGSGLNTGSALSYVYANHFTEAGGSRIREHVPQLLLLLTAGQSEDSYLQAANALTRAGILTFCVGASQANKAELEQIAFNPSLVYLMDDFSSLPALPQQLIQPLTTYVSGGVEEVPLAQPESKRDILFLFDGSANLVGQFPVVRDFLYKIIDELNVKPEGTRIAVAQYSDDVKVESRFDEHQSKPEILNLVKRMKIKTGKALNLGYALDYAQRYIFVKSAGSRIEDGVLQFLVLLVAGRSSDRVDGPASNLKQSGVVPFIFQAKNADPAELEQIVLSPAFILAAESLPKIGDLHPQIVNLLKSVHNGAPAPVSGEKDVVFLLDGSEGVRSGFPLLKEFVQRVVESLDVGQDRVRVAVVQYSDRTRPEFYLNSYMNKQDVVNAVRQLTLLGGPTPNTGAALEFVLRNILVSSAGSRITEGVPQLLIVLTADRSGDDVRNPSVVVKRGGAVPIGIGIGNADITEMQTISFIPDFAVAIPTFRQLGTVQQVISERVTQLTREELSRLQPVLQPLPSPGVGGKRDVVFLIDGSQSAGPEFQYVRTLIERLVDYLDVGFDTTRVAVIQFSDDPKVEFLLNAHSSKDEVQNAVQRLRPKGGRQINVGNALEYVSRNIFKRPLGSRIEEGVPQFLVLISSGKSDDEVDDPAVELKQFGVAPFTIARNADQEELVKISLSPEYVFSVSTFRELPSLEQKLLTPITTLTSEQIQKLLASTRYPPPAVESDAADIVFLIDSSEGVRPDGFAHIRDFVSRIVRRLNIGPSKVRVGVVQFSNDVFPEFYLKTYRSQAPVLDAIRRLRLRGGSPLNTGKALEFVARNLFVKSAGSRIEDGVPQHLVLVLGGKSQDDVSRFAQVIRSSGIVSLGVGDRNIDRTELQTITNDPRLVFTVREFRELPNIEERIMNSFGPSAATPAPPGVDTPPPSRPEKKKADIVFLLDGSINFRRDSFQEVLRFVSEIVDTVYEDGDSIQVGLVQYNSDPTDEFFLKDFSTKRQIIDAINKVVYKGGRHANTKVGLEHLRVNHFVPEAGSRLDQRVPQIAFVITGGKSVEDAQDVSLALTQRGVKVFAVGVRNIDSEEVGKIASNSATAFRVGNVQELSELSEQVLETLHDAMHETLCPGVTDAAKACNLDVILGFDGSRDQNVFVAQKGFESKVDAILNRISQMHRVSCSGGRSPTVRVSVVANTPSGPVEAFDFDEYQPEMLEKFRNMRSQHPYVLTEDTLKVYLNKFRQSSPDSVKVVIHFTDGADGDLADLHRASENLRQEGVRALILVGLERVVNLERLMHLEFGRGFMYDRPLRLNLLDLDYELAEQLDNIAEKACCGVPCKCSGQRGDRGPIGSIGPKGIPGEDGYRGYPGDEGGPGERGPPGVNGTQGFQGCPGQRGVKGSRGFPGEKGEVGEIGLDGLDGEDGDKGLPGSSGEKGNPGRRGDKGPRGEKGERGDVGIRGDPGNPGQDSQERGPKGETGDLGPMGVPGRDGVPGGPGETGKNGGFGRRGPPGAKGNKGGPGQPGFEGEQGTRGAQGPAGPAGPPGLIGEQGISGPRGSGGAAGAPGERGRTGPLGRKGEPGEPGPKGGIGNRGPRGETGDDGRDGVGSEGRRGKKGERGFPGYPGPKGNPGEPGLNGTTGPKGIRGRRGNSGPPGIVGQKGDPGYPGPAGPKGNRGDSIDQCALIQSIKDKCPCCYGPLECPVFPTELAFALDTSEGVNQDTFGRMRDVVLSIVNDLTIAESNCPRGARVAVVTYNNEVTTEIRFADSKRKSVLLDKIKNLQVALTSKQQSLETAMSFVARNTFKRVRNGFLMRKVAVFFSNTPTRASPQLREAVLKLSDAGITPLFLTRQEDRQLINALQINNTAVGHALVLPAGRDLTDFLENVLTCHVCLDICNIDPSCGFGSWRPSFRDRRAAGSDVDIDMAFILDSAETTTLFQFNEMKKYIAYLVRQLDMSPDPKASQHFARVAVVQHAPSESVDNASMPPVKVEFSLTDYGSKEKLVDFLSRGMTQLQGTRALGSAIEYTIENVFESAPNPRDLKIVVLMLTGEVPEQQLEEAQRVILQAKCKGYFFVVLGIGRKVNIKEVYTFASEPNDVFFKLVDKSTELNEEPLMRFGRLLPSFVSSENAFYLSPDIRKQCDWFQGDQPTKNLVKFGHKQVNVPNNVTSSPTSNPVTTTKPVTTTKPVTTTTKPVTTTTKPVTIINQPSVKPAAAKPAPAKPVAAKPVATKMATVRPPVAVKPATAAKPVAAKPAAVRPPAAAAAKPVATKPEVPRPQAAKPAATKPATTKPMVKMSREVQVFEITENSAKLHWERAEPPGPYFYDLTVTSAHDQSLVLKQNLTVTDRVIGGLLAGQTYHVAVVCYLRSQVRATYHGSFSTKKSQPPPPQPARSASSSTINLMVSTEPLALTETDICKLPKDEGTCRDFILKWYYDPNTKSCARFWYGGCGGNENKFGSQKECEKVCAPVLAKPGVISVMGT
Sequence of UniProt Q6UX07 (Q6UX07 whole entry, looked up): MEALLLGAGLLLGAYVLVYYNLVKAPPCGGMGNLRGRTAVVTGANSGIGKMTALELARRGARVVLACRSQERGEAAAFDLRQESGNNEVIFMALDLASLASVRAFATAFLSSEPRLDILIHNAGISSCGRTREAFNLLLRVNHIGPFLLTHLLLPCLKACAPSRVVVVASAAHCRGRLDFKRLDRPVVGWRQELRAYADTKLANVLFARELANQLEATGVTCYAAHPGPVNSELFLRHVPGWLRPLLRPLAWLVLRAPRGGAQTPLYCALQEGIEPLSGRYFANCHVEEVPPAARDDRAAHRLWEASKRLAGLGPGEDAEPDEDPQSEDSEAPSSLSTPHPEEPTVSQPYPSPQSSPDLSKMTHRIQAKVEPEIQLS
Sequence of UniProt P09543 (P09543 whole entry, looked up): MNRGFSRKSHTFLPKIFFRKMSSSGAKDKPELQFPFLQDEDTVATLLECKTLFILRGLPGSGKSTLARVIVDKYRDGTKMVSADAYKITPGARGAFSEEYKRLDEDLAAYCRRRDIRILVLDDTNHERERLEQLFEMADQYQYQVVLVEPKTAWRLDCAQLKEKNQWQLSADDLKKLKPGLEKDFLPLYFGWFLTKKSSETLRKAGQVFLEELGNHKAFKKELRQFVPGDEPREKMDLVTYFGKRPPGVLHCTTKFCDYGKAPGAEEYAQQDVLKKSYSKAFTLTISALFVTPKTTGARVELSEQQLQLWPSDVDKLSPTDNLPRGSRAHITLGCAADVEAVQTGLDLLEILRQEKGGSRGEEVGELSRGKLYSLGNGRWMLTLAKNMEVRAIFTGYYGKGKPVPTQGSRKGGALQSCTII
Sequence of UniProt Q5D0E6 (Q5D0E6 whole entry, looked up): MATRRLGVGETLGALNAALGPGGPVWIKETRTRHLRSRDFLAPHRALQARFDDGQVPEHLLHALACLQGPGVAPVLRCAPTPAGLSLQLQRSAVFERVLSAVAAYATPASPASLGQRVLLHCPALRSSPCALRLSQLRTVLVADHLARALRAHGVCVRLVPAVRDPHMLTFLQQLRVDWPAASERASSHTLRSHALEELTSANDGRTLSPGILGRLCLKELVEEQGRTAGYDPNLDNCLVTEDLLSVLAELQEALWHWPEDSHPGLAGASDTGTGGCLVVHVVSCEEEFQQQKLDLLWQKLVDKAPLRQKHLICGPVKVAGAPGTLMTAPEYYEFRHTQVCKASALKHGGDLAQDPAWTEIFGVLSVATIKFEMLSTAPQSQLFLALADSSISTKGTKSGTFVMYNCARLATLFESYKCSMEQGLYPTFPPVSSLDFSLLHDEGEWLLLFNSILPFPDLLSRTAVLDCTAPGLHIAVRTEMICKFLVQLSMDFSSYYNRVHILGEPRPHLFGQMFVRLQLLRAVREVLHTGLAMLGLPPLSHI
Sequence of UniProt Q9UJA2 (Q9UJA2 whole entry, looked up): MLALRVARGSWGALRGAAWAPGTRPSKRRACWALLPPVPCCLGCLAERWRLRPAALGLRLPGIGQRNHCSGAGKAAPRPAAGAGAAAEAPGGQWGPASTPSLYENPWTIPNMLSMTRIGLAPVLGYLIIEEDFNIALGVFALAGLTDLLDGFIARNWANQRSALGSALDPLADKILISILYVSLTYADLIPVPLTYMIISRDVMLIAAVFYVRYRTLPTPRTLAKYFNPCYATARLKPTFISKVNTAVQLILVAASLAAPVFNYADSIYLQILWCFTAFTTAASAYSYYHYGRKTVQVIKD

Target	log2 fold change (vorinostat)	log2 fold change (silmitasertib)	log2 fold change [1]	log2 fold change (entospletinib)	log2 fold change [2]
DNM2 isoform 4 (UniProt P50570)	-0.826 (active)	0.047	-0.014	-0.02	
CNP (UniProt P09543)	-0.298 (active)	-0.001	0.059	0.017	-0.017
DHRS13 (UniProt Q6UX07)	1.11 (active)	0.059	-0.001		
DIAPH1 (UniProt O60610)	-0.014	0.009	-0.02	-0.003	0.013
CNOT2 (UniProt F8VRS8)	-0.056	0.152			
CINP isoform 3 (UniProt Q9BW66)			0.043	0.009	0.084
COQ9 (UniProt O75208)	0.084	0.002	0.031	-0.012	0.005
DEF6 (UniProt Q9H4E7)	-0.416 (active)	0.032	-0.045	0.022	0.085
COL6A3 (UniProt P12111)	0.273	0.002	-0.093		
DGCR8 (UniProt Q8WYQ5)	-0.38 (active)	-0.041	-0.054	-0.066	-0.027
CRLS1 (UniProt Q9UJA2)	-0.572 (active)	0.172	0.036		
CSNK2A1 (UniProt P68400)	0.057		-0.046	0.213	0.15
DALRD3 (UniProt Q5D0E6)	-0.895 (active)	0.074		-0.046	-0.17
DDR1 isoform 5 (UniProt Q08345)			-0.026	-0.153	
CPLX1 (UniProt O14810)				0.119	0
CSRP2 (UniProt Q16527)			0.016	-0.132	
CSNK1D (UniProt P48730)			-0.002	-0.076	0.002
CKAP2 (UniProt Q8WWK9)	0.011	-0.013	-0.044	0.033	0.434 (active)
DDX4 (UniProt Q9NQI0)	-0.213	0.101		0.011	0.019
COPS9 (UniProt Q8WXC6)	0.341	-0.139			
